Screening data deposited in PubChem by National Center for Advancing Translational Sciences (NCATS).
Most compounds without a hit are left out; they make up all but 2.4% or so of the library.
Pol eta inh: DNA polymerase eta (human) inhibition; recombinant Pol eta, fluorescent DNA replication assay; Potency, µM (highest dose often 114 µM), for the others: at the top dose activity change, negative = inhibition, usual class: inhibitors; 390,000 compounds, 1.2% hits; note: % is set by controls: 0 for no effect and ±100 for the full control effect
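Fluorescent replication assay: 50 nM final substrate added after a 15 min room-temperature compound preincubation with 10 nM enzyme. Signal taken at 0 min and again at 10 min.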
WRN inhibitor: WRN helicase (human) inhibition | 360,000 compounds, 0.46% hits | WRN helicase unwinding, fluorescent forked duplex, kinetic | Potency, µM (top dose mostly 114 µM), without a hit: at the top dose activity change, negative = inhibition, most hits filed as inhibitors | Q14191 | AID 651768; note: % is set by controls: 0 for no effect and ±100 for the full control effect; nearly all actives have a fitted effect of over 55% in size
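WRN at 20 nM final preincubated with compound 15 min at room temperature; reaction started with 100 nM fluorophore/quencher forked duplex oligonucleotide and 2 mM ATP final. Unwinding followed kinetically by red fluorescence (ex 525, em 598 nm).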
POLB inh: DNA polymerase beta (human) inhibition; P06746; Pol beta primer extension/strand displacement, fluorescence kinetic; Potency, µM (highest dose often 114 µM), inactives show at the top dose activity change, negative = inhibition, actives largely listed as inhibitors; 340,000 compounds, 1.3% hits; AID 485314; note: % is set by controls: 0 for no effect and ±100 for the full control effect
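Homogeneous kinetic assay of primer extension and strand displacement by 10 nM Pol beta, preincubated 15 min at room temperature with compound before 50 nM substrate (final) was added. Read at 0 and 10 min; four-parameter Hill fit.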
Pol kappa inh: DNA polymerase kappa (human) inhibition. AID 588579. Potency, µM (top dose mostly 107 µM), for the others: at the top dose activity, negative = inhibition, usual class: inhibitors. Q9UBT6. 400,000 compounds, 0.53% hits. purified Pol kappa, fluorescent DNA synthesis assay, 10 min; note: % is set by controls: 0 for no effect and ±100 for the full control effect
Target sequence (Q9UBT6 whole entry, looked up): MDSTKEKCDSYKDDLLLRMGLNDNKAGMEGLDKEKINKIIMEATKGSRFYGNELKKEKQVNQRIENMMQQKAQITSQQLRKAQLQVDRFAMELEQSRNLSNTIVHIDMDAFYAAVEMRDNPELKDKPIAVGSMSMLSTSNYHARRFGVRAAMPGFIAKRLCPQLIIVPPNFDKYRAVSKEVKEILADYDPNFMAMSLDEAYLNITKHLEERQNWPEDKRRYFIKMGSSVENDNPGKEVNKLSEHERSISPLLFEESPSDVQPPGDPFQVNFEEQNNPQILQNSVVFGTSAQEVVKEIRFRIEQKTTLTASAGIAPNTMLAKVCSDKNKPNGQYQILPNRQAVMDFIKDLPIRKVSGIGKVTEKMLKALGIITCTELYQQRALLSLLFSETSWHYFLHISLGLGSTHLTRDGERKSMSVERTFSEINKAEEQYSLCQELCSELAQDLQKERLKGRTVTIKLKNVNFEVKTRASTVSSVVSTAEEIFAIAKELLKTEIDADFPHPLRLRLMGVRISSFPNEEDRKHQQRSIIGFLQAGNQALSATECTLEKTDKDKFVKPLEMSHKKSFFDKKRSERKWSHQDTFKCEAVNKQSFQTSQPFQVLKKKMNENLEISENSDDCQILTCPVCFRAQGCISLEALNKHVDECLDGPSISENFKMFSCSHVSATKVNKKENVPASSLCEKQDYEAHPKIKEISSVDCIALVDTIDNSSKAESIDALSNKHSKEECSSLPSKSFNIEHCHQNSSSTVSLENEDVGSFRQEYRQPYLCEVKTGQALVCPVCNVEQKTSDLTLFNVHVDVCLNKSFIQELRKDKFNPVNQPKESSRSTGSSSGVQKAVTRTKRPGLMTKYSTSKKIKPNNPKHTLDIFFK
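Pol kappa 10 nM + cpd, 15 min RT; start w/ substrate 50 nM final; fluorescence kinetic read, 0 and 10 min. Neg ctrl: buffer, no enzyme.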
FEN1 inh: blocks human flap endonuclease 1; P39748; Recombinant FEN1 flap cleavage, fluorescence, 15 min; Potency, µM (highest dose often 114 µM), without a hit: at the top dose activity change, negative = inhibition, actives largely listed as inhibitors; 390,000 compounds, 0.35% hits; note: % is set by controls: 0 for no effect and ±100 for the full control effect; nearly all actives have a fitted effect of over 65% in size
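Reaction started by adding substrate (50 nM final) to 10 nM enzyme after 15 min room-temperature compound preincubation. Reads at 0 and 15 min, with data normalized and fitted to a four-parameter Hill equation.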
POLI inh: blocks human DNA polymerase iota activity. Pol iota fluorescent replication assay, 10 min. 390,000 compounds, 1% hits. Potency, µM (highest dose often 115 µM), for inactives: at the highest dose activity, negative = inhibition, usual class: inhibitors. Q9UNA4
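Fluorescent replication assay read twice, at 0 min and 10 min after adding 50 nM (final) substrate. Enzyme (10 nM) and compounds were first incubated 15 min at room temperature; enzyme-free buffer wells were negative controls.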
Active calls of the source: *; ? = inconclusive; · = no result given; [ ] = dose if it differs, or a comment. Calls come from the whole dose curve; as a rule, active = well fitted curve in the direction sought with a large enough effect; inconclusive = small, poorly fitted or top-dose-only effect, or another doubt; inactive = no such curve, though single readings can be large; an effect the other way counts as inactive or inconclusive. Potency is the fitted concentration of half-maximal effect.

SMILES	Pol eta inh	WRN inhibitor	POLB inh	Pol kappa inh	FEN1 inh	POLI inh
O=C(NCc1ccco1)c1c(F)c(F)c(F)c(C(=O)NCc2ccco2)c1F	45µM*	-33%	?	?	3%	-17%
CCC(=O)Nc1ccc(C(=O)NNC(=O)C(c2ccccc2)c2ccccc2)cc1	?	-17%	45µM*	-25%	9%	-63%
O=C(O)CN1C(=O)/C(=C\c2ccccc2OCc2ccc(Cl)cc2Cl)SC1=S	45µM*	?	20µM*	-32%	-30%	?
O/N=C(/C[n+]1csc2ccccc21)c1ccccc1	·	·	·	-1%	?	10%
COc1ccc2cc3c(N)nn(C(=O)c4ccc(OC)c(OC)c4)c3nc2c1	?	·	16µM*	-7%	-2%	-3%
C/C(=N/NC(=O)CNC(=O)/C=C/c1ccco1)c1ccc(Cl)cc1	-26%	-17%	22µM*	-12%	1%	22%
CCNc1nc(NC(C)C)nc(Nn2cnnc2)n1	-9%	1%	35µM*	10%	-12%	118%
COc1ccccc1NC(=O)c1oc2ccccc2c1NC(=O)Cc1ccccc1	3%	·	30%	-6%	-1%	28%
Cc1ccc(NC(=O)C2CCCN2S(=O)(=O)c2ccc3nc(-c4ccccc4)[nH]c3c2)cc1F (stereo not given)	79µM*	·	?	?	-8%	?
COc1cc2oc(=O)cc(-c3ccc(-c4sccc4C=O)cc3)c2c(OC)c1OC	·	·	·	-14%[60.1 µM]	·	·
O=C(Cc1ccc(F)cc1)N1CCC(c2nc3c(nnn3Cc3ccc(Cl)cc3)c(=O)[nH]2)CC1	-5%	·	-29%	0%	?	-8%
COC(=O)C1=C(C)N(c2ccc(C)c(C)c2)/C(=C/c2ccco2)C1=O	-3%	?	22µM*	-21%	0%	?
Cc1ccc2oc(-c3cc(NC(=O)c4ccco4)ccc3Cl)nc2c1	-14%	·	-11%	?	79µM*	?
CCc1ccc(NC(=O)Cn2c(=O)n(CCCCC(=O)NCCc3ccccc3)c(=O)c3ccccc32)cc1	2%	·	-13%	-9%	4%	1%
Cc1nn(C)c(Cl)c1S(=O)(=O)N(Cc1ccco1)c1ncnc2nc[nH]c12	·	·	·	-14%	-8%	?
Cc1c(OCc2ccc(C(=O)O)o2)ccc2c3c(c(=O)oc12)CCC3	18µM*	-27%	35µM*	5%[60.1 µM]	-12%	40µM*
Cc1cc(Br)ccc1NC(=O)COC(=O)c1ccccc1OCC(N)=O	·	·	·	-6%	12%	3%
CC(C)OC(=O)c1cn(-c2ccccc2)nc1-c1ccco1	?	?	40µM*	?	-1%	?
O=S(=O)(c1cccs1)N1CN(CC2CCCO2)c2nc3ccccc3nc21 (stereo not given)	1%	-10%	1%	-4%	-12%	14%
COc1ccc([C@]23Cc4c(ccc5ccccc45)C(O2)C2=C(CCCC2=O)O3)cc1	·	·	-2%[22.9 µM]	·	·	·
Cc1ccc2[nH]c(O)c(N=NC(=O)c3ccc(NS(=O)(=O)c4cccs4)cc3)c2c1	22µM*	-31%[57.1 µM]	3%	-11%	?	?
Cc1ccccc1NC(=S)NC(=O)/C=C/c1ccco1	18µM*	79µM*	32µM*	?	79µM*	?
CC(=O)NCCNc1nc(-c2ccc(N(C)C)cc2)nc2ccccc12	·	·	·	-9%[60.1 µM]	·	·
NC(C(=O)O)C(O)c1ccc(O)c(O)c1 (stereo not given)	·	·	·	0.24µM*	·	·
CCOC(=O)c1sc(=S)n(C)c1NC(=O)c1ccccc1	-3%	?	-13%	-10%	1%	8%
SMILES	Pol eta inh	WRN inhibitor	POLB inh	Pol kappa inh	FEN1 inh	POLI inh
N[C@@]1(C(=O)O)CN[C@@H](C(=O)O)C1	·	·	·	2%[19.4 µM]	·	·
Cc1cccc(C)c1NC(=O)CS(=O)CC(=O)Nc1ccc(N2CCOCC2)cc1 (stereo not given)	9%	-2%	1%	-1%	-14%	15%
O=C(CSc1nnc(-c2ccco2)n1CC1CCCO1)c1ccc(F)cc1 (stereo not given)	-2%	79µM*	26%	-10%	-5%	?
COc1ccc(C(=O)c2nccc3cc(OC)c(OC)cc23)cc1OC	?	-12%	·	-16%	-16%	?
Oc1cccc(/C=N/N2CCCCC2)c1O	-1%	-4%	?	-20%	-5%	?
COc1ccc(CN2CCN(C(=O)CCC(=O)c3ccc(C)s3)CC2)cc1OC	25µM*	-22%	·	-33%	-3%	89µM*
CCOC(=O)[C@]12CCCC=C1N(CCc1ccc(OC)c(OC)c1)C(=O)[C@H](CC(=O)N1CCCC1)C2	·	14%	·	·	·	·
COc1ccc(C(=O)c2ccccc2)c(O)c1O	·	·	·	10µM*	·	·
COc1ccc(NC(=O)CN(c2ccccc2)S(=O)(=O)N(C)C)cc1OC	45µM*	?	40µM*	?	10%	14µM*
O=C(NC(=S)Nc1ccc(Cl)c(C(=O)O)c1)c1cccc(COc2ccccc2)c1	79µM*	-6%[11.6 µM]	40µM*	-22%	-10%	-11%
CCN(c1cc(C)cc(C)c1)S(=O)(=O)c1nnc(NC(=O)c2cccs2)s1	89µM*	·	-28%	-16%	-8%	25%
CC(=O)N(c1ccc2oc(=O)sc2c1)S(=O)(=O)c1cccs1	-6%	-15%	28%	5%	-3%	?
NN1C(=O)c2cccc3c(C(=O)O)ccc(c23)C1=O	?	4%	11%	-3%	4%	-15%
COCCCNC(=O)Cn1c(=O)n(Cc2ccc(C(=O)NCc3ccc(C)cc3)cc2)c(=O)c2ccccc21	?	·	?	-18%	?	89µM*
COCCOC(=O)C1=C(C)NC(=O)NC1c1ccco1 (stereo not given)	79µM*	9%	?	-31%	-16%	40µM*
COc1cccc(-c2coc3c(C)c4oc(=O)c(CC(=O)O)c(C)c4cc23)c1	-23%	-10%	-2%	-10%	-34%	97%
Cc1ccc(N(Cc2cccs2)C(=O)C(C)Oc2ccc(Cl)c(C)c2)cc1 (stereo not given)	-24%	·	4%	?	-22%	?
O=C(NCc1ccc(F)cc1)C1CCN(S(=O)(=O)c2ccc3c(c2)CCCN3C(=O)C2CCC2)CC1	-19%	·	5%	-6%[60.1 µM]	-10%	30%
